The text below walks through data of paper PMC7819943, “Rice protein-binding microarrays: a tool to detect cis-acting elements near promoter regions in rice”.

In all, about 39,000 sequences were measured (“fluorescence intensity (a.u.)”: median about 4,300, highest 2% from about 39,000 on). The sample as a whole holds a higher share of the highest values than the screen did.

The target of the assay is T1, OsSMF1 (Oryza sativa, UniProt Q6ZLB0 1-436).
T1 sequence: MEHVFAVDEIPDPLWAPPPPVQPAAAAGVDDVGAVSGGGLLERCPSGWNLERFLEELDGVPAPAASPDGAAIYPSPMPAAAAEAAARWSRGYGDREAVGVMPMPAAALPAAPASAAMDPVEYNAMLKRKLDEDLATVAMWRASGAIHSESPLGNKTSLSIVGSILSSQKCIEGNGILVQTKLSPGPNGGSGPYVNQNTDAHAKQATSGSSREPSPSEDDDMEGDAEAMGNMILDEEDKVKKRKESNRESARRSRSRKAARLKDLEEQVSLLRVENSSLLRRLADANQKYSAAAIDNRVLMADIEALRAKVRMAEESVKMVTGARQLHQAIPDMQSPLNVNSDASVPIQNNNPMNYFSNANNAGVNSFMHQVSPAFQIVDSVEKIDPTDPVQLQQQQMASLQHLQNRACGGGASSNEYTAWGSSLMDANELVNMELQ
The experiment in a line: protein-binding microarray (RPBM); PBS, 2% BSA, 51.3 ng/ul salmon testes DNA, 50 uM zinc acetate, 200 nM TF, 25 C, 1 h; high values mean tight binding. The conditions noted are these: protein: recombinant; tags: N-terminal polyhistidine and DsRed monomer fusion (pET32a); chain copies: 2; label: CyDye5-dUTP incorporated in the synthesized complementary strand; 3' TTTTT single-stranded linker to array surface; dsDNA, one strand shown. Summed up: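 The binding signal is fluorescence intensity per feature, in arbitrary units, read on an Axon 4000B scanner. Polyhistidine- and DsRed-tagged transcription factors (N-terminal fusions) from E. coli BL21-CodonPlus were purified on Ni–NTA and applied at 200 nM for 1 h at 25 °C to a double-stranded, BSA-blocked custom Agilent array in buffer with 50 µM zinc acetate.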
For “GTTTTGGCTGACGTGGCGCCTACGTGGTTTGTTTGACCTACGGAGTCACCTAGTGCAG”, the binding signal was 37300 fluorescence intensity (a.u.). The result for “CCACCTAACACTAATCAACCAGTCAACCACCACATCTTCCCGGAGTCACCTAGTGCAG” reads 3820 fluorescence intensity (a.u.).

As to “CGAAGACTAAGTCAACACCACCACGTAGTCGCCACATCAGCGGAGTCACCTAGTGCAG”, the binding signal is 8880 fluorescence intensity (a.u.). In the case of “CCTCGTCGCCGCGTCACGGCGTCAGCTCGCCGCTCTAGGGCGGAGTCACCTAGTGCAG”, the binding signal is 4820 fluorescence intensity (a.u.). Next, “AGTCGCACGCCAAGTGTTTGTTGTTTTGCCAAGCAAGATGCGGAGTCACCTAGTGCAG”: 3520 fluorescence intensity (a.u.); “CAAATGCCACCTAAGCGCCACGTCAACCCCATAGACTAGGCGGAGTCACCTAGTGCAG”: 34200 fluorescence intensity (a.u.); “AAACACACTGACACGCATTCGGCCCGTTCCCTCGATGCGTCGGAGTCACCTAGTGCAG”: 5340 fluorescence intensity (a.u.).

As for “CAACACCGCCACGTAGGCGCCACATCAGCAAAACCATCCTCGGAGTCACCTAGTGCAG”, the binding signal is 23200 fluorescence intensity (a.u.). Next, “CCAAGTTCGGCTGGTCGCCACGCCACCCATCTCCATCTTCCGGAGTCACCTAGTGCAG”: 4140 fluorescence intensity (a.u.); “GCAGATCTTGACTATCTCCACGGGATATATACACGGCGGCCGGAGTCACCTAGTGCAG”: 22300 fluorescence intensity (a.u.). The result for “ATCCATTGCTGCTTTCAGCTGAGTCACCAACTCCTATCCACGGAGTCACCTAGTGCAG” reads 14100 fluorescence intensity (a.u.); that for “GCTCCCTCAGCCGTGGCACGTGTTCACAAGCCGTGACCAGCGGAGTCACCTAGTGCAG”, 4570 fluorescence intensity (a.u.). For “GGTTTAACCGTTTGGTAGCTGACATGTGCGCCTGGGCATACGGAGTCACCTAGTGCAG”, the binding signal is 3380 fluorescence intensity (a.u.). As to “GAATTACAAGGATGGTAAGGTTTGGTCTTTCAAAGTCTTACGGAGTCACCTAGTGCAG”, the binding signal was 40100 fluorescence intensity (a.u.).

For “CCAATTCACTCCACCATACTGTTGGCACCTATGATAGAACCGGAGTCACCTAGTGCAG”, the binding signal is 3430 fluorescence intensity (a.u.). On to “ACGTCTCCTCCTCCTCCACGTCAAACCACAATCCAACCAACGGAGTCACCTAGTGCAG”, for which the binding signal was 5400 fluorescence intensity (a.u.). The result for “CGCCGCCGGCCGCGCCGCCGCTGCCGCCGTCGCCCCGCGCCGGAGTCACCTAGTGCAG” reads 3450 fluorescence intensity (a.u.); that for “CTGTTTCGCTGACGTGACGCCTACGTGGCATCCCAGTCATCGGAGTCACCTAGTGCAG”, 40300 fluorescence intensity (a.u.); that for “TTATTCATACATGTCACTGCCAGGCTGCTGTCTACTTCTTCGGAGTCACCTAGTGCAG”, 4950 fluorescence intensity (a.u.). Regarding “TCATACTGCCATCATACCATCCTACAATAGACAAATTTAACGGAGTCACCTAGTGCAG”, the binding signal was 54300 fluorescence intensity (a.u.). Next, “GAGAGAGAGAGGAGATAATAAAATACTCGATATTGAATTGCGGAGTCACCTAGTGCAG”: 42500 fluorescence intensity (a.u.). The result for “ATAACAGCGGGCCTTACGTGTACATGATAGTATATAGTACCGGAGTCACCTAGTGCAG” reads 7000 fluorescence intensity (a.u.).

For “CGTCTCATTCTCTCTCCACATTTCCTTTTGATCCCTTCTCCGGAGTCACCTAGTGCAG”, the binding signal is 24300 fluorescence intensity (a.u.).

For the sequence “TGTTTGTCGTGACTTAGCTTAGTTGTTGCTGTTGTTGAGCCGGAGTCACCTAGTGCAG”, the binding signal was 3400 fluorescence intensity (a.u.).

Consider “ATCTCCATCGCTGGCGACGGCGAGCATCGCATCGCATCGCCGGAGTCACCTAGTGCAG”, for which the binding signal was 3150 fluorescence intensity (a.u.). For “CTTTTGGTCTCGCGCCCACTGACACGTGGGTCCCACGCTCCGGAGTCACCTAGTGCAG”, the binding signal was 6100 fluorescence intensity (a.u.). Next, “CCAGGTCACATTCACATCTCTCTTTACCAAAGCTAAGCCACGGAGTCACCTAGTGCAG”: 48100 fluorescence intensity (a.u.); “TGCCCGGCTCGGCTACCCCGTCGCCACCGCCGTTCGTTTCCGGAGTCACCTAGTGCAG”: 3190 fluorescence intensity (a.u.). For the sequence “TGGATCCGGCCCTGCATGTCCGTCCTCGCCGGTGGGCGCTCGGAGTCACCTAGTGCAG”, the binding signal was 41400 fluorescence intensity (a.u.).

Regarding “GAGAAAGGGTGTTGACGTGGCATCCTGACATGTGGGGTCCCGGAGTCACCTAGTGCAG”, the binding signal is 15100 fluorescence intensity (a.u.). Next, “TATAGTTGTGTACTAGTGTCACTCACGCCACCCGTCTCATCGGAGTCACCTAGTGCAG”: 3670 fluorescence intensity (a.u.).

In the case of “TTGCACATGCTGATTATTACATATTGCTACGTCCTTTTGCCGGAGTCACCTAGTGCAG”, the binding signal is 3230 fluorescence intensity (a.u.). In the case of “CTCCTTGACAACCAGCACCGATCCCTGAGTCACCCAACGACGGAGTCACCTAGTGCAG”, the binding signal was 6120 fluorescence intensity (a.u.). The result for “AGTGGTGGAGAAGGAGAGGAGAGGCAGAGAGAATGAGGAGCGGAGTCACCTAGTGCAG” reads 3240 fluorescence intensity (a.u.); that for “AACCTCCATCTCCCGCCCAGTGCCGCCGCGCCACGTCACCCGGAGTCACCTAGTGCAG”, 39100 fluorescence intensity (a.u.); that for “GCGAGGGGCGGGGAGAGCAGCGGCGGCGGCGGAGCGCGGCCGGAGTCACCTAGTGCAG”, 39200 fluorescence intensity (a.u.). Take “GCGCAAGTTCTCCACAAGCCACCTCGATCGATCTCCATTGCGGAGTCACCTAGTGCAG”: the binding signal is 3420 fluorescence intensity (a.u.).

In the case of “ATCACGTGATTAAAACAGTAATTATCGAGCACGGAAGGAACGGAGTCACCTAGTGCAG”, the binding signal is 40600 fluorescence intensity (a.u.). Next, “CAATTTAATGCTACTTATCTCACATGATGTCTTGGATGTTCGGAGTCACCTAGTGCAG”: 3980 fluorescence intensity (a.u.); “ACAAAATTTATTTCCAGGTGGCGTCTCCTCATTGGCCAGCCGGAGTCACCTAGTGCAG”: 4370 fluorescence intensity (a.u.); “TTATATTTTAATTAAAACTATTATAATACACAATACGTCACGGAGTCACCTAGTGCAG”: 7060 fluorescence intensity (a.u.).

As to “ATAGTTAGGTGACAATTGACAAGTGTCAAGTTGTGTATGACGGAGTCACCTAGTGCAG”, the binding signal is 3360 fluorescence intensity (a.u.).
